BoNT-F LC inh: blocks Botulinum neurotoxin F light chain protease; Multiplex microsphere protease cleavage assay, flow cytometry; inhibition, % at 10 µM; hit rate 0.22% among 360,000; AID 588497; in the data active = inhibition above about 35%, passing the limit was not always enough; inconclusive = no clear call, values can overlap the other calls; also: plate controls were buffer without enzyme for full effect and enzyme alone for no effect
Bead autofluor: compound fluorescence in toxin protease inhibitor counterscreen. compound autofluorescence counterscreen, microsphere flow cytometry; hits give high values. fluorescence intensity (concentration not given with the values). AID 624483. hit rate 3.1% among 360,000; in the data active = fluorescence intensity above about 16000; inconclusive = no clear call, values can overlap the other calls
BoNT A protease: blocks Botulinum neurotoxin A light chain protease; multiplex microsphere protease substrate cleavage, flow cytometry; AID 588499; hit rate 0.17% among 360,000; inhibition, % at 10 µM; also: plate controls were buffer without enzyme for full effect and enzyme alone for no effect
Anthrax LF inh2: anthrax lethal factor protease inhibition; P15917; multiplex microsphere protease cleavage assay, LF; inhibition, % at 10 µM; hit rate 0.12% among 360,000; AID 588501; also: plate controls were buffer without enzyme for full effect and enzyme alone for no effect
SSB-PriA inh: K. pneumoniae PriA-SSBct interaction inhibition; AlphaScreen SSBct-PriA binding, biotinylated peptide; inhibition, % at 33 µM; hit rate 0.6% among 430,000; AID 1272365; in the data active = inhibition mostly above about 37%, no sharp cut-off; inactive = mostly below about 20%;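 also: plate controls were negative control peptide for no effect and reference peptide for full effect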
The depositor's hits bear a star; ! = not confirmed by another sample. Hits are enriched below; roughly 3.1% of the tested compounds scored in any of these assays. Rule as the data show it, unless noted: active = inhibition above about 30%; inconclusive = no clear call, values can overlap the other calls; inactive = below that.

Cc1ccc(S(=O)(=O)N(Cc2cccnc2)Cc2cc3ccccc3[nH]c2=O)cc1 was read as BoNT-F LC inh 0, Bead autofluor 5593, BoNT A protease 1, Anthrax LF inh2 0 and SSB-PriA inh 0.
Screening CCOc1cc(NC(=S)Nc2ccccc2)c(OCC)cc1NC(=O)c1ccccc1 returned BoNT-F LC inh -8, Bead autofluor 23797*, BoNT A protease -2, Anthrax LF inh2 -3 and SSB-PriA inh 16.
Screening O=S(=O)(Cc1ccccc1)N1CCN(Cc2nc(-c3ccccc3)cs2)CC1 returned SSB-PriA inh -9.
`O=C(Nc1ccn(Cc2c(F)c(F)cc(F)c2F)n1)c1ccc(COc2cc(Cl)ccc2Cl)o1` gave BoNT-F LC inh 4, Bead autofluor 22103*, BoNT A protease 3, Anthrax LF inh2 -2 and SSB-PriA inh 7.
For O=C(c1ccco1)N(CCCn1ccnc1)c1nc2c(Cl)cccc2s1 the results were SSB-PriA inh 64.
Screening O=C(Cn1ncccc1=O)Nc1cnn(CC2COc3ccccc3O2)c1 (stereo not drawn) returned SSB-PriA inh -12.
Cc1cc(N2CC(c3nc4ccccc4[nH]3)CC2=O)ccc1Cl (stereo not drawn) was read as SSB-PriA inh -20.
Screening CCOC(=O)N1CCN(C(=O)CSc2nnc(Cc3cccn3C)n2Cc2ccccc2)CC1 returned SSB-PriA inh 5.
For C(/C=C/c1ccccc1)=NNc1nc(N2CCOCC2)nc(N2CCOCC2)n1 the results were SSB-PriA inh -12.
CCOc1cc(-c2nnc(NC(=O)c3cc4cc([N+](=O)[O-])ccc4s3)o2)cc(OCC)c1OCC was read as SSB-PriA inh -4.
For COc1ccc(OC)c(C2C3=C(COC3=O)Nc3cc4c(cc32)OCO4)c1 (stereo not drawn) the results were BoNT-F LC inh 7, Bead autofluor 19754*, BoNT A protease 6, Anthrax LF inh2 -9 and SSB-PriA inh -3.
For O=C(NCc1ccccn1)Nc1cccc(NC(=O)NCc2ccccn2)c1 the results were BoNT-F LC inh -3, Bead autofluor 22604*, BoNT A protease -2, Anthrax LF inh2 0 and SSB-PriA inh -4.
For COc1ccccc1-n1cnnc1SCC(=O)c1cc(C)n(Cc2cccs2)c1C the results were BoNT-F LC inh -1, Bead autofluor 17083*, BoNT A protease -1, Anthrax LF inh2 -1 and SSB-PriA inh 23.
Screening Cc1ccc(C)c(S(=O)(=O)Nc2ccc3c(c2)NC(=O)C(C)(C)CO3)c1 returned SSB-PriA inh -3.
O=C(NCCCNCc1ccccc1)c1ccccn1 was read as BoNT-F LC inh -9, Bead autofluor 24330*!, BoNT A protease 0, Anthrax LF inh2 2 and SSB-PriA inh -3.
For O=C(Cc1ccccc1Cl)NCCCS(=O)(=O)N1CCN(c2ccccc2)CC1 the results were SSB-PriA inh -28.
Screening O=C(NCC1CCN(C(=O)c2ccoc2)CC1)C(=O)Nc1ccc2c(c1)OCO2 returned SSB-PriA inh -8.
Screening COc1cc(N=Nc2ccc(C)cc2S(N)(=O)=O)c(C)cc1N returned BoNT-F LC inh 2, Bead autofluor 3034, BoNT A protease 0, Anthrax LF inh2 -3 and SSB-PriA inh 48*.
CC(C)NC(=O)Cc1cc(=O)[nH]c(SCc2ccc(F)cc2)n1 was read as SSB-PriA inh -7.
Screening O=C(c1cc(=O)[nH]c2ccccc12)N1CCC[C@H](Cc2nc(-c3ccccc3F)no2)C1 returned SSB-PriA inh -6.
For COc1ccc(CCNC(=O)CSCc2n[nH]c(=O)[nH]2)cc1OC the results were BoNT-F LC inh 1, Bead autofluor 20702*, BoNT A protease inconclusive, Anthrax LF inh2 -2 and SSB-PriA inh -8.
For S=c1nc(Cc2ccc(Cl)cc2)[nH]c2ccccc12 the results were BoNT-F LC inh 4, Bead autofluor 3395, BoNT A protease 0, Anthrax LF inh2 5 and SSB-PriA inh -11.
`CCC(C)n1nnc2c(=O)oc3ccccc3c21` (stereo not drawn) gave BoNT-F LC inh -1, Bead autofluor 23717*, BoNT A protease 0, Anthrax LF inh2 0 and SSB-PriA inh -2.
`CC1(C)NC(=O)N(CCCOc2ccccc2Br)C1=O` gave BoNT-F LC inh 4, Bead autofluor 16174*, BoNT A protease 1, Anthrax LF inh2 0 and SSB-PriA inh -8.
